# Laboratory results published in PubChem BioAssay (EPA / NIEHS).
# Inconclusive results are not listed. The source made the active and inactive calls. The calls were made as follows, unless noted: active = hit-call score of the fitted dose curve at least 0.9, where 1 is the maximum; inactive = score below 0.9.
# Key:
# [1] = ACEA_ER_80hr: ACEA Biosciences xCELLigence Real-Time Cell Analysis on Estrogen Receptor Agonism for Proliferation (AID 2282667; active = hit-call score of the fitted dose curve at least 0.9, where 1 is the maximum); settings: T47D proliferation, impedance (xCELLigence), 80 h
# Outline: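 Cell-growth kinetics were measured by impedance in T47D cells treated continuously with compound (top 100 uM final, 1:4 steps, 8 points). Activity at 80 h was scored as signal gain over the DMSO baseline.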
# [2] = ATG_CRE_CIS: Attagene CIS-FACTORIAL HepG2 Assay for human cAMP Responsive Element (CRE) binding protein 3 (AID 2282926); settings: HepG2 CRE cis-reporter, Attagene multiplexed mRNA; actives raise or lower the signal
# Outline: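 Cells carrying cis-regulated reporter constructs respond through their own endogenous factors. After 24 h treatment, RNA is reverse-transcribed, amplified, labelled and sized by capillary electrophoresis; up- and down-regulation are both scored against vehicle.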
# [3] = target: CCAAT/enhancer-binding protein beta (Homo sapiens) (UniProt P17676); assay: ATG_C_EBP_CIS: Attagene CIS-FACTORIAL HepG2 Assay for human CCAAT/Enhancer Binding Protein (C/EBP) beta (AID 2282927); settings: HepG2 Attagene cis-factorial transcription factor reporter; actives raise or lower the signal
# Outline: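 Following a 24 h incubation with test chemical, transfected HepG2 cells yielded RNA whose reporter transcripts were quantified by RT-PCR and fluorescent capillary electrophoresis, with DMSO serving as baseline for bidirectional fitting.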
# [4] = ATG_CMV_CIS: Attagene CIS-FACTORIAL HepG2 Assay for human CMV (Internal Marker) (AID 2282928); settings: HepG2 CMV promoter reporter, transcription factor profiling; actives raise or lower the signal;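 also: endpoint acts as a background internal control marker rather than a target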
# Outline: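 Bidirectional fits against DMSO are applied to reporter mRNA, read by RT-PCR with capillary electrophoresis, from HepG2 cells exposed 24 h. The endpoint serves as an internal CMV background marker within the cis-factorial reporter panel.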
# [5] = ATG_DR4_LXR_CIS: Attagene CIS-FACTORIAL HepG2 Assay for human Liver X Receptor (LXR), DR4 submotif (AID 2282929); settings: HepG2 Attagene DR4 cis-reporter, mRNA transcription; actives raise or lower the signal
# Outline: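 Total RNA from 24 h-treated, MRTU-transfected HepG2 cells underwent reverse transcription, PCR, fluorescent primer extension and restriction digestion before capillary electrophoresis. Both increases and decreases in reporter signal were fitted against DMSO.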
# [6] = target: Aryl hydrocarbon receptor (Homo sapiens) (UniProt P35869); assay: ATG_Ahr_CIS: Attagene CIS-FACTORIAL HepG2 Assay for human Aryl Hydrocarbon Receptor (Ahr) (AID 2282930); settings: HepG2 AhR cis-factorial reporter transcription; actives raise or lower the signal
# Outline: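 Values derive from bidirectional fitting against DMSO negative control. Underlying signal: cis-element reporter mRNA in transiently transfected HepG2, harvested 24 h post-dose and measured by RT-PCR plus capillary electrophoresis.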
# [7] = ATG_AP_1_CIS: Attagene CIS-FACTORIAL HepG2 Assay for human Activator Protein 1 (AP-1) (AID 2282931); settings: HepG2 Attagene cis-factorial AP-1 reporter mRNA; actives raise or lower the signal
# Outline: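 HepG2, transient cis-reporter transfection; 24 h; readout RT-PCR/CE fluorescence; DMSO baseline, gain and loss fitted.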
# [8] = ATG_AP_2_CIS: Attagene CIS-FACTORIAL HepG2 Assay for human Activator Protein 2 (AP-2) (AID 2282932); settings: HepG2 AP-2 cis-reporter, Attagene transcription factor profiling; actives raise or lower the signal
# Outline: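 Assay in transfected HepG2 with promoter-regulated reporters, 24 h incubation after dosing. Signal is reporter mRNA fluorescence (RT-PCR, capillary electrophoresis), analysed for both increases and decreases relative to DMSO controls.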
# [9] = ATG_BRE_CIS: Attagene CIS-FACTORIAL HepG2 Assay for human Bone Morphogenetic Protein (BMP) Response Element (BRE) (AID 2282933); settings: HepG2 BMP response element reporter, Attagene transcription factor profiling; actives raise or lower the signal
# Outline: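 HepG2 cells transiently transfected with multiplexed cis-element reporter units were dosed with chemical for 24 h. Reporter mRNA was measured by RT-PCR with fluorescent labelling, HpaI digestion and capillary electrophoresis; bidirectional fitting relative to DMSO.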
# [10] = target: Retinoic acid receptor alpha (Homo sapiens) (UniProt P10276); assay: ATG_DR5_RAR_CIS: Attagene CIS-FACTORIAL HepG2 Assay for human Retinoic Acid Receptor Alpha (RARE), DR5 submotif (AID 2282934); settings: HepG2 Attagene cis-factorial RARE DR5 reporter, mRNA; actives raise or lower the signal
# Outline: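 Endpoint fitted in both directions relative to DMSO as negative control. It reflects DR5 cis-element reporter mRNA induction in transiently transfected HepG2 cells, measured 24 h after dosing through RT-PCR and fluorescent capillary electrophoresis.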
# [11] = target: Transcription factor E2F1 (Homo sapiens) (UniProt Q01094); assay: ATG_E2F_CIS: Attagene CIS-FACTORIAL HepG2 Assay for human E2F Transcription Factor 1 (AID 2282935); settings: HepG2 Attagene cis-reporter, E2F reporter RNA transcripts; actives raise or lower the signal
# Outline: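 In this cis-factorial format, endogenous factor activity drives transfected reporters in HepG2; transcripts collected at 24 h are quantified by fluorescence after RT-PCR and capillary separation.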
# [12] = ATG_E_Box_CIS: Attagene CIS-FACTORIAL HepG2 Assay for human Enhancer Box (E-box) (AID 2282936); settings: HepG2 E-box cis-reporter transcription, actives raise or lower the signal
# Outline: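 Measured 24 h post-dosing in HepG2 cells transfected with multiple cis-regulated reporter units, signal being reporter mRNA induction detected by fluorescent RT-PCR with capillary electrophoresis; gain or loss fitted against DMSO.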
# [13] = ATG_M_61_CIS: Attagene CIS-FACTORIAL HepG2 Assay for M61 Transcription Factor (Internal Marker) (AID 2282937); settings: HepG2 Attagene CIS-FACTORIAL M61 internal marker reporter; actives raise or lower the signal
# Outline: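 Transfect HepG2 with MRTUs; dose 24 h; isolate RNA; reverse-transcribe with DNase I treatment; PCR-amplify, FAM-label and cut with HpaI for 2 h at 37 C; resolve by CE. Bidirectional fitting against DMSO.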
# [14] = ATG_EGR_CIS: Attagene CIS-FACTORIAL HepG2 Assay for human Early Growth Response 1 (EGR1) (AID 2282938); settings: HepG2 Attagene CIS-FACTORIAL EGR reporter mRNA; actives raise or lower the signal
# Outline: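 After a 24 h treatment of transiently transfected HepG2 cells, total RNA was reverse-transcribed and reporter sequences PCR-amplified, labelled and run on capillary electrophoresis. Reporters sit under cis-regulatory promoters sensing endogenous factors.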
# [15] = ATG_M_19_CIS: Attagene CIS-FACTORIAL HepG2 Assay for M19 Transcription Factor (Internal Marker) (AID 2282939); settings: HepG2 Attagene CIS-FACTORIAL M19 internal marker reporter; actives raise or lower the signal
# Outline: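 HepG2 cells transiently transfected with cis-regulated multiple reporter transcription units were dosed for 24 h; reporter mRNA was quantified by RT-PCR, 6-FAM primer-extension labelling, HpaI digestion and capillary electrophoresis, with bidirectional fitting against DMSO baseline.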
# [16] = ATG_ERE_CIS: Attagene CIS-FACTORIAL HepG2 Assay for Estrogen Response Element (ERE) (AID 2282940); settings: HepG2 ERE cis-reporter, Attagene RNA transcript; actives raise or lower the signal
# Outline: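 HepG2 cells transiently transfected with cis-promoter-driven multiplexed reporter transcription units report endogenous TF activity. After 24 h compound exposure, reporter mRNA is quantified by RT-PCR with capillary electrophoresis fluorescence; bidirectional fitting versus DMSO baseline.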
# [17] = ATG_Ets_CIS: Attagene CIS-FACTORIAL HepG2 Assay for human Erythroblast Transformation Specific (ETS) (AID 2282941); settings: HepG2 ETS cis-reporter transcription, actives raise or lower the signal
# Outline: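 Endogenous transcription factor activity read as reporter mRNA via RT-PCR and capillary electrophoresis, with gain or loss fitted bidirectionally against DMSO. Human HepG2 liver cells, transiently transfected CIS reporter constructs, 24 h exposure.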
# [18] = target: Hepatocyte nuclear factor 3-beta (Homo sapiens) (UniProt Q9Y261); assay: ATG_FoxA2_CIS: Attagene CIS-FACTORIAL HepG2 Assay for human Forkhead box A2 (FOXA2) (AID 2282942); settings: HepG2 cis-reporter transcription factor activity, 24 h; actives raise or lower the signal
# Outline: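 24 h dosing of HepG2 bearing cis-reporter constructs; mRNA readout by RT-PCR/CE fluorescence; bidirectional fit, DMSO baseline.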
# [19] = ATG_FoxO_CIS: Attagene CIS-FACTORIAL HepG2 Assay for human Forkhead box O (FoxO) (AID 2282943); settings: HepG2 Attagene cis-reporter, FoxO element, mRNA; actives raise or lower the signal
# Outline: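 Values reflect reporter mRNA induction or loss in HepG2 cells 24 h post-dosing, fitted bidirectionally with DMSO as negative control and baseline. Detection used RT-PCR and fluorescence capillary electrophoresis.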
# [20] = ATG_GATA_CIS: Attagene CIS-FACTORIAL HepG2 Assay for human GATA Binding Protein (AID 2282944); settings: HepG2 GATA cis-element reporter, Attagene multiplex mRNA; actives raise or lower the signal
# Outline: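 HepG2 cells transiently transfected with multiplexed cis-element reporter units reflecting endogenous transcription factor activity; reporter mRNA measured after 24 h dosing by RT-PCR, 6-FAM labeling, HpaI digestion and capillary electrophoresis. Bidirectional fitting versus DMSO baseline.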
# Sequence of Transcription factor E2F1 (Homo sapiens) (Q01094 whole entry, looked up): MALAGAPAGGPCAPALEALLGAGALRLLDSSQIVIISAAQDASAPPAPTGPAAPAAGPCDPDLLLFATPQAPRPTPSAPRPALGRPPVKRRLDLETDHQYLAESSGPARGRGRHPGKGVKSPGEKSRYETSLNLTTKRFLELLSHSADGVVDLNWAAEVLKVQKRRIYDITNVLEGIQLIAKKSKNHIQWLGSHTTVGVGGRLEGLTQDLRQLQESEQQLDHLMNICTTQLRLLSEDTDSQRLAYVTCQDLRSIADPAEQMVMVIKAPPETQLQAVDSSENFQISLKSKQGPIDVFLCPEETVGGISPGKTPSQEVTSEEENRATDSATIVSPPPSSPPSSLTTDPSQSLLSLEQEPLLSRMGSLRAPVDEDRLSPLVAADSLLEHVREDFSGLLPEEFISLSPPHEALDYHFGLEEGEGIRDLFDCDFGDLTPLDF
# Sequence of CCAAT/enhancer-binding protein beta (Homo sapiens) (P17676 whole entry, looked up): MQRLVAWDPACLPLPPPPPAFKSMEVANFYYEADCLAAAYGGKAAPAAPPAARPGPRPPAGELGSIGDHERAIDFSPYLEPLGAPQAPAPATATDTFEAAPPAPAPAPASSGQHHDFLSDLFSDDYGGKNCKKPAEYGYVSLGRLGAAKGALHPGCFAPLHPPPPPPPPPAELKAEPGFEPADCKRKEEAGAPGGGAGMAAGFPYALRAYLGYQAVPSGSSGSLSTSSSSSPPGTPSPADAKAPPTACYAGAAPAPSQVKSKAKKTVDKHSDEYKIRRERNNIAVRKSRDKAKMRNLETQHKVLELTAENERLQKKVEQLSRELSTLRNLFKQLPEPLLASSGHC
# Sequence of Retinoic acid receptor alpha (Homo sapiens) (P10276 whole entry, looked up): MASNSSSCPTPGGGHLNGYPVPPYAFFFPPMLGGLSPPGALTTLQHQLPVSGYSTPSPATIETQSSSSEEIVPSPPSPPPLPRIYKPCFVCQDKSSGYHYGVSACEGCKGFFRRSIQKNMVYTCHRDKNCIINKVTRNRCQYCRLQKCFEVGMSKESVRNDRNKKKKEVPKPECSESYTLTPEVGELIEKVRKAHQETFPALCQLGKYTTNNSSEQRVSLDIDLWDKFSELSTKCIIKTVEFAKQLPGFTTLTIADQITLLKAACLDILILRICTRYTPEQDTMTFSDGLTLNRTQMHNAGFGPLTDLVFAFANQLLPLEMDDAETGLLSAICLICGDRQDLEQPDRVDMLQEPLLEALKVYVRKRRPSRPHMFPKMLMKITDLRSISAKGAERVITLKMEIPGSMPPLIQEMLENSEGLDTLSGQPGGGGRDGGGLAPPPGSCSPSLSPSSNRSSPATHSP
# Sequence of Hepatocyte nuclear factor 3-beta (Homo sapiens) (Q9Y261 whole entry, looked up): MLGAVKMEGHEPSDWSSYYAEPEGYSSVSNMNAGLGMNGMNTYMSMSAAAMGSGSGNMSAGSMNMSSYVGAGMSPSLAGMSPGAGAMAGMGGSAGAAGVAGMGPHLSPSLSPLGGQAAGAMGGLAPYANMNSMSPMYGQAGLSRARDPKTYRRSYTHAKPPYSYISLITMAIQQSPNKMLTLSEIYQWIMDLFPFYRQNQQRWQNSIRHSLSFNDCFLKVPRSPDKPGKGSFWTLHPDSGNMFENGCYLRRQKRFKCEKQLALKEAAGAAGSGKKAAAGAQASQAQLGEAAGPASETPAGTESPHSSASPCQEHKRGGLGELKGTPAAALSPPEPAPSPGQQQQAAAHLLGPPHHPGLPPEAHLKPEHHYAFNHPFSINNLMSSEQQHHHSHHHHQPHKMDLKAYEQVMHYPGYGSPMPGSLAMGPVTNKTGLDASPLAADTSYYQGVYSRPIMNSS
# Sequence of Aryl hydrocarbon receptor (Homo sapiens) (P35869 whole entry, looked up): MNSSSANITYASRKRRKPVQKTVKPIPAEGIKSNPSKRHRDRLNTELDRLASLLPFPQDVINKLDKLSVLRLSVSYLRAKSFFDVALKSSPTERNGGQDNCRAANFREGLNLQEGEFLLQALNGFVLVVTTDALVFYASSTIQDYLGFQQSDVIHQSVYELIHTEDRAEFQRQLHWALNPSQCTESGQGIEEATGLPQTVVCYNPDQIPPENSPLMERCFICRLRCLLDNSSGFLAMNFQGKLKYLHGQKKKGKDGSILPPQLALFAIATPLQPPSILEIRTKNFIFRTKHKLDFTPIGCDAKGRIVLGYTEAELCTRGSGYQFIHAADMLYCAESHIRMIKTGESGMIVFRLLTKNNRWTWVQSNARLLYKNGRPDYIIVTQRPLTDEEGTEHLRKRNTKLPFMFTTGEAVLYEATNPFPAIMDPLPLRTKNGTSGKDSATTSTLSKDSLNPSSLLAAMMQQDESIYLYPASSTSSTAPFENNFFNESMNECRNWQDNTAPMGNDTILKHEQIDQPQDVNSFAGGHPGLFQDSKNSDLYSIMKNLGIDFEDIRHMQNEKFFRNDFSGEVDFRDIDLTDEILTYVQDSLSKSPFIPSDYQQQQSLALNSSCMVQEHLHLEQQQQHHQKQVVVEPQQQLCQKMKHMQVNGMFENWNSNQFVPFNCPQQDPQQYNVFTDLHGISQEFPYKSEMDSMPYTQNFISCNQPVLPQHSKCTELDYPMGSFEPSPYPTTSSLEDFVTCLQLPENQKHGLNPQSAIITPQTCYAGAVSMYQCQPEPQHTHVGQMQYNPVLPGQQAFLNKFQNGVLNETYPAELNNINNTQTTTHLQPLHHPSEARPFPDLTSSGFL
smiles,measurement,setting,value
Nc1ccc(C(=O)OCCCOC(=O)c2ccc(N)cc2)cc1,outcome,[1],inactive
same,outcome,[2],inactive
same,outcome,[3],inactive
same,outcome,[4],inactive
same,outcome,[5],inactive
same,outcome,[6],inactive
same,outcome,[7],inactive
same,outcome,[8],inactive
same,outcome,[9],inactive
same,outcome,[10],inactive
same,outcome,[11],inactive
same,outcome,[12],inactive
same,outcome,[13],inactive
same,outcome,[14],inactive
same,outcome,[15],inactive
same,outcome,[16],inactive
same,outcome,[17],inactive
same,outcome,[18],inactive
same,outcome,[19],inactive
same,outcome,[20],inactive
O=C(C=Cc1ccccc1)OCCc1ccccc1,outcome,[1],inactive
same,outcome,[2],inactive
same,outcome,[3],inactive
same,outcome,[4],inactive
same,AC50,[5],24.8 µM (active)
same,outcome,[6],inactive
same,outcome,[7],inactive
same,outcome,[8],inactive
same,outcome,[9],inactive
same,outcome,[10],inactive
same,outcome,[11],inactive
same,outcome,[12],inactive
same,outcome,[13],inactive
same,outcome,[14],inactive
same,outcome,[15],inactive
same,AC50,[16],32.7 µM (active)
same,outcome,[17],inactive
same,outcome,[18],inactive
same,outcome,[19],inactive
same,outcome,[20],inactive
CC(=O)CCC=C(C)C,outcome,[1],inactive
same,outcome,[2],inactive
same,outcome,[3],inactive
same,outcome,[4],inactive
same,outcome,[5],inactive
same,outcome,[6],inactive
same,outcome,[7],inactive
same,outcome,[8],inactive
same,outcome,[9],inactive
same,outcome,[10],inactive
same,outcome,[11],inactive
same,outcome,[12],inactive
same,outcome,[13],inactive
same,outcome,[14],inactive
same,outcome,[15],inactive
same,outcome,[16],inactive
same,outcome,[17],inactive
same,outcome,[18],inactive
same,outcome,[19],inactive
same,outcome,[20],inactive
CC1=NN(c2ccc(S(=O)(=O)O)cc2)C(=O)C1N=Nc1ccccc1 (stereo not given),outcome,[1],inactive
same,outcome,[2],inactive
same,outcome,[3],inactive
same,outcome,[4],inactive
same,outcome,[5],inactive
same,AC50,[6],10.7 µM (active)
same,outcome,[7],inactive
same,outcome,[8],inactive
same,outcome,[9],inactive
same,outcome,[10],inactive
same,outcome,[11],inactive
same,outcome,[12],inactive
same,outcome,[13],inactive
same,outcome,[14],inactive
same,outcome,[15],inactive
same,outcome,[16],inactive
same,outcome,[17],inactive
same,outcome,[18],inactive
same,outcome,[19],inactive
same,outcome,[20],inactive
CC1=CP(=O)(c2ccccc2)CC1 (stereo not given),outcome,[1],inactive
same,outcome,[2],inactive
same,outcome,[3],inactive
same,outcome,[4],inactive
same,outcome,[5],inactive
same,outcome,[6],inactive
same,outcome,[7],inactive
same,outcome,[8],inactive
same,outcome,[9],inactive
same,outcome,[10],inactive
same,outcome,[11],inactive
same,outcome,[12],inactive
same,outcome,[13],inactive
same,outcome,[14],inactive
same,outcome,[15],inactive
same,outcome,[16],inactive
same,outcome,[17],inactive
same,outcome,[18],inactive
same,outcome,[19],inactive
same,outcome,[20],inactive
CC(=O)OC(C)c1ccccc1 (stereo not given),outcome,[1],inactive
same,outcome,[2],inactive
same,outcome,[3],inactive
same,outcome,[4],inactive
same,outcome,[5],inactive
same,outcome,[6],inactive
same,outcome,[7],inactive
same,outcome,[8],inactive
same,outcome,[9],inactive
same,outcome,[10],inactive
same,outcome,[11],inactive
same,outcome,[12],inactive
same,outcome,[13],inactive
same,outcome,[14],inactive
same,outcome,[15],inactive
same,outcome,[16],inactive
same,outcome,[17],inactive
same,outcome,[18],inactive
same,outcome,[19],inactive
same,outcome,[20],inactive
CO[Si](C)(C)OC,outcome,[1],inactive
same,outcome,[2],inactive
same,outcome,[3],inactive
same,outcome,[4],inactive
same,outcome,[5],inactive
same,AC50,[6],0.376 µM (active)
same,outcome,[7],inactive
same,outcome,[8],inactive
same,outcome,[9],inactive
same,outcome,[10],inactive
same,outcome,[11],inactive
same,outcome,[12],inactive
same,outcome,[13],inactive
same,outcome,[14],inactive
same,outcome,[15],inactive
same,outcome,[16],inactive
same,outcome,[17],inactive
same,outcome,[18],inactive
same,outcome,[19],inactive
same,outcome,[20],inactive
